Among the test systems are SR leukemia; RPMI-8226 leukemia; OVCAR-8 ovarian; OVCAR-5 ovarian; OVCAR-4 ovarian; SK-OV-3 ovarian; IGROV1 ovarian; OVCAR-3 ovarian; HS 578T breast; NCI/ADR-RES ovarian; T-47D breast; BT-549 breast; MDA-MB-435 melanoma; SW-620 colon; MCF7 breast; HCT-116 colon; HCC-2998 colon; KM12 colon.
Assay in all cases: NCI-60 one-dose screen, 48 h (100 = growth as untreated, 0 = no growth, -100 = all killed)
Holding throughout (conditions): 10 µM unless noted

This is part of a sample that, as a whole, favours compounds with a hit. Of some 83,000 tested, about 20% had one in any assay.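 Step 1: grow cells in 96-well plates. Step 2: add test compound at a single concentration. Step 3: incubate 48 h. Step 4: record percent growth.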 A number with no mark means an inactive call. Active and inactive are the calls of the source. Rule for the calls: active = growth percent below 10; inactive = the rest.

For `CC/C(=C(/c1ccc(O)cc1)c1ccc(OCCN2CCCCC2)cc1)c1ccc(OC)cc1`, the growth was -23.3% (active) in the experiment on SR leukemia; 62.6% with RPMI-8226 leukemia; 91.5% in the experiment on OVCAR-8 ovarian; 90.9% in the experiment on OVCAR-5 ovarian; 90.4% in the experiment with OVCAR-4 ovarian; 99.3% in the experiment with SK-OV-3 ovarian. Also, the growth with IGROV1 ovarian was 85.3%; in the experiment on OVCAR-3 ovarian it was 66.1%; in the experiment with HS 578T breast, 92.2%; in the experiment with NCI/ADR-RES ovarian, 77.6%; in the experiment on T-47D breast, 43.4%; in the experiment on BT-549 breast, 79.2%. Also, the growth in the experiment with MDA-MB-435 melanoma is 13.2%; in the experiment with SW-620 colon it was 73.5%; in the experiment on MCF7 breast, 11.5%; in the experiment on HCT-116 colon it was 27.9%; in the experiment with HCC-2998 colon it was 87.2%; in the experiment on KM12 colon, 52.4%.
For the compound `O=C(/C=C/c1cn(-c2ccccc2)nc1-c1ccccc1)CCC(=O)NO`, the growth in the experiment on SR leukemia is 82.3%; in the experiment with RPMI-8226 leukemia, 99.3%; with OVCAR-8 ovarian, 97.2%; in the experiment on OVCAR-5 ovarian, 118%; with OVCAR-4 ovarian, 112%; in the experiment on SK-OV-3 ovarian it was 98.8%. Besides, the growth was 104% with IGROV1 ovarian; 99% in the experiment on OVCAR-3 ovarian; 95.3% in the experiment with HS 578T breast; 101% with NCI/ADR-RES ovarian; 96.7% with T-47D breast; 101% with BT-549 breast. For the same compound, the growth in the experiment with MDA-MB-435 melanoma was 112%; with SW-620 colon it was 108%; in the experiment on MCF7 breast it was 91.6%; with HCT-116 colon, 84%; in the experiment on HCC-2998 colon, 111%; with KM12 colon it was 96.9%.
Regarding `CC[C@@H](C(=O)[C@@H](C)[C@@H](O)[C@H](C)[C@@H]1O[C@@H]([C@@H](CC)C(=O)ONC(=O)c2ccccc2O)CC[C@@H]1C)C1O[C@]2(C=CC(=O)[C@]3(CC[C@@](C)([C@H]4CC[C@](O)(CC)[C@H](C)O4)O3)O2)[C@H](C)C[C@@H]1C` (some centres undefined), the growth in the experiment with SR leukemia was 1.64% (active); in the experiment with RPMI-8226 leukemia it was 24.6%; with OVCAR-8 ovarian, 54.9%; in the experiment with OVCAR-5 ovarian, 47%; with OVCAR-4 ovarian, 53.3%; in the experiment with SK-OV-3 ovarian, 120%. In addition, the growth in the experiment with IGROV1 ovarian was 58.8%; in the experiment on OVCAR-3 ovarian, 5.93% (active); in the experiment with HS 578T breast, 43.9%; in the experiment on NCI/ADR-RES ovarian, 48.7%; in the experiment with T-47D breast, 12.4%; in the experiment with BT-549 breast, 36.2%. The growth is 63% in the experiment with MDA-MB-435 melanoma; 40.8% in the experiment on SW-620 colon; 17.8% in the experiment with MCF7 breast; 36.7% with HCT-116 colon; 58.7% with HCC-2998 colon; 51.3% with KM12 colon.
Turning to `COc1cc(/C=C/c2cc(/C=C/c3ccc(O)c(OC)c3)n(C(=O)Nc3ccc(Cl)cc3)n2)ccc1O`, the growth in the experiment with SR leukemia was 1.52% (active); in the experiment on RPMI-8226 leukemia it was 2.91% (active); with OVCAR-8 ovarian it was -19.8% (active); in the experiment on OVCAR-5 ovarian, 10.9%; with OVCAR-4 ovarian, 13.3%; with SK-OV-3 ovarian, -0.374% (active). The growth in the experiment on IGROV1 ovarian was 9.93% (active); with OVCAR-3 ovarian, -11% (active); in the experiment with HS 578T breast it was 8.23% (active); with NCI/ADR-RES ovarian, 17.5%; in the experiment with T-47D breast it was 18.5%; in the experiment on BT-549 breast, -14.4% (active). The growth in the experiment on MDA-MB-435 melanoma was 2.46% (active); in the experiment on SW-620 colon, 9.56% (active); in the experiment with MCF7 breast it was 5.36% (active); with HCT-116 colon, 4.61% (active); with HCC-2998 colon it was 4.55% (active); in the experiment on KM12 colon, 3.53% (active).
As for `CCCCCCCCn1ccc2cc(NC(=O)CN3CCN(c4cc(C)nc(Cl)n4)CC3)ccc21`, the growth was 73.3% with SR leukemia; 73.5% in the experiment with RPMI-8226 leukemia; 94.9% in the experiment on OVCAR-8 ovarian; 95.2% in the experiment with OVCAR-5 ovarian; 75.2% in the experiment with OVCAR-4 ovarian; 105% with SK-OV-3 ovarian. Further, the growth in the experiment on IGROV1 ovarian was 72.5%; in the experiment on OVCAR-3 ovarian it was 108%; in the experiment with HS 578T breast, 94.2%; in the experiment with NCI/ADR-RES ovarian, 84.8%; in the experiment on T-47D breast, 67.8%; in the experiment with BT-549 breast, 75%. For the same compound, the growth in the experiment on MDA-MB-435 melanoma is 84.1%; with SW-620 colon, 95.3%; in the experiment on MCF7 breast, 75.4%; in the experiment on HCT-116 colon, 79.2%; with HCC-2998 colon, 106%; in the experiment with KM12 colon, 91.9%.
Take `CCOC(=O)C/C(=N\Nc1cc(=O)[nH]c2ccc(OC)cc12)C(=O)OCC`: the growth was 67% with SR leukemia; 68.5% with RPMI-8226 leukemia; 103% in the experiment with OVCAR-8 ovarian; 96.6% in the experiment with OVCAR-5 ovarian; 101% with OVCAR-4 ovarian; 121% with SK-OV-3 ovarian. Further, the growth in the experiment on IGROV1 ovarian was 92.4%; in the experiment on OVCAR-3 ovarian it was 109%; in the experiment on HS 578T breast, 91.8%; in the experiment with NCI/ADR-RES ovarian it was 103%; in the experiment with T-47D breast it was 101%; in the experiment with BT-549 breast it was 110%. For the same compound, the growth in the experiment with MDA-MB-435 melanoma was 99%; in the experiment with SW-620 colon, 90.3%; in the experiment with MCF7 breast, 87.9%; in the experiment on HCT-116 colon it was 101%; in the experiment on HCC-2998 colon it was 101%; in the experiment on KM12 colon, 99.2%.
With `O=C(/C=C/C12c3ccccc3C(c3ccccc31)C1C(=O)NC(=O)C12)c1ccc(Cl)cc1Cl` (centres undefined), the growth in the experiment with SR leukemia is 2.74% (active); in the experiment with RPMI-8226 leukemia it was -22.3% (active); in the experiment with OVCAR-8 ovarian, 11.1%; in the experiment on OVCAR-5 ovarian it was 37.6%; with OVCAR-4 ovarian, 42.9%; in the experiment with SK-OV-3 ovarian, 49.9%. The growth in the experiment on IGROV1 ovarian was 23.4%; in the experiment on OVCAR-3 ovarian, -29.3% (active); in the experiment with HS 578T breast, 30.5%; in the experiment with NCI/ADR-RES ovarian, 5.85% (active); in the experiment on T-47D breast, 9.41% (active); in the experiment on BT-549 breast, 14.6%. The growth in the experiment on MDA-MB-435 melanoma was -0.0298% (active); in the experiment with SW-620 colon it was 5.09% (active); with MCF7 breast it was 6.75% (active); in the experiment on HCT-116 colon, 2.09% (active); in the experiment with HCC-2998 colon, 68.2%; in the experiment on KM12 colon it was 17.4%.
As to `CC(C)(C)OC(=O)CN1CCc2c(sc3ncnc(N4CCN(c5ccc(F)cc5)CC4)c23)C1`, the growth in the experiment with SR leukemia was 79.8%; in the experiment with RPMI-8226 leukemia, 57.7%; with OVCAR-8 ovarian, 73.2%; in the experiment with OVCAR-5 ovarian, 82.8%; with OVCAR-4 ovarian, 85.5%; with SK-OV-3 ovarian, 102%. In addition, the growth with IGROV1 ovarian was 89.8%; in the experiment on OVCAR-3 ovarian, 90.5%; in the experiment on HS 578T breast, 70.4%; in the experiment on NCI/ADR-RES ovarian, 79.7%; with T-47D breast, 63.9%; in the experiment with BT-549 breast, 76.1%. For the same compound, the growth in the experiment with MDA-MB-435 melanoma is 93.3%; with SW-620 colon, 77.7%; in the experiment on MCF7 breast, 90.6%; in the experiment on HCT-116 colon, 87.3%; with HCC-2998 colon, 100%; in the experiment with KM12 colon, 83%.

The values are drawn from PubChem BioAssay (NCI).
